The source made the active and inactive calls.
Columns and labels:
[1] = system: PRMT1 (protein arginine N-methyltransferase 1); experiment: PRMT1 binders on small-molecule microarrays, primary screen, biochemical, small-molecule microarray, 635 nm fluorescence (AID 1088); details: small-molecule microarray binding, higher = more signal;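 further: binding of Prmt1 protein to compounds spotted on small-molecule microarray slides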
[2] = yeast growth modulation, basal conditions, primary screen, YJM789 clinical isolate, OD600, 24 h (AID 1089);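 further: growth of clinical yeast isolate S. cerevisiae YJM 789 seeded 1000 cells per well; test concentration not given here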; details: S. cerevisiae YJM789 growth, higher = more signal, called active from +8 up or from −8 down
[3] = fission yeast growth modulation, primary screen, strain 972, OD600, 24 h, no modulator (AID 1090);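 further: basal condition with compound alone and no growth modifier present; test concentration not given here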; details: S. pombe 972 growth, higher = more signal, called active from +8 up or from −8 down
[4] = S. cerevisiae growth modulation with rapamycin, primary screen, strain BY4716, OD600, 96 h (AID 1091); details: higher = more signal, called active from +8 up or from −8 down; further: test concentration not given here
[5] = target: Torsin-1A-interacting protein 2 (Homo sapiens) (UniProt Q8NFQ8); experiment: LULL1 binders on small-molecule microarray, primary screen, cell lysate, human LULL1 lysate, 635/667 nm fluorescence (AID 1092); details: hLULL1 lysate binding, 635 nm fluorescence, higher = more signal;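 further: probe is lysate of COS7 cells overexpressing human LULL1; score merges per-feature 667 nm fluorescence with signal-to-noise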
Chain of Torsin-1A-interacting protein 2 (Homo sapiens) (Q8NFQ8 whole entry, looked up): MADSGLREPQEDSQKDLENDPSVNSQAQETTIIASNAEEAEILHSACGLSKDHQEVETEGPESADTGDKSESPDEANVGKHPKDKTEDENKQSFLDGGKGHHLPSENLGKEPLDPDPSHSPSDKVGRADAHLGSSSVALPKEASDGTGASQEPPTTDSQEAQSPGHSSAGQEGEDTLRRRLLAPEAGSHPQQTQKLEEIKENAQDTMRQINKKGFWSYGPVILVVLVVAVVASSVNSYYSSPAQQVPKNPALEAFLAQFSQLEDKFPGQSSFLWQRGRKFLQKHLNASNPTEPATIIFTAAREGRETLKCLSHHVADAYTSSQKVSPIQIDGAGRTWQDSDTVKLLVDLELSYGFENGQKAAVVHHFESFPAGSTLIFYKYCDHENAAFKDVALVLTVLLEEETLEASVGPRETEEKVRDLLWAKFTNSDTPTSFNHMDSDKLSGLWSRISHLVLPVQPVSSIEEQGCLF

[6] = E. coli growth modulation, two-sided OD650, primary screen, E. coli filamentation project, strain DRC41, 24 h (AID 1093); details: OD650, 24 h, higher = more signal, called active from +8 up or from −8 down;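 further: MC1000 strain lacking acrAB efflux and sulA so SOS filamentation is blocked; test concentration not given here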
[7] = small-molecule microarray binders of probe aLefty2, primary screen, biochemical, biotinylated probe, 635/667 nm fluorescence (AID 1094); details: higher = more signal;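 further: score merges spot fluorescence near 667 nm with spot signal-to-noise ratio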
[8] = system: Noggin (protein binding on small-molecule microarray); experiment: Noggin binders on small-molecule microarray, primary screen, biochemical, 635/667 nm fluorescence (AID 1095); details: 635 nm fluorescence, higher = more signal;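 further: score merges 667 nm feature fluorescence with signal to noise over triplicate slides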
[9] = target: Neurogenic locus notch homolog protein 3 (Homo sapiens) (UniProt Q9UM47); experiment: NOTCH3 binders on small-molecule microarray, primary screen, biochemical, 635/667 nm fluorescence (AID 1096); details: NOTCH3 binding, 635 nm fluorescence, higher = more signal
Chain of Neurogenic locus notch homolog protein 3 (Homo sapiens) (Q9UM47 whole entry, looked up): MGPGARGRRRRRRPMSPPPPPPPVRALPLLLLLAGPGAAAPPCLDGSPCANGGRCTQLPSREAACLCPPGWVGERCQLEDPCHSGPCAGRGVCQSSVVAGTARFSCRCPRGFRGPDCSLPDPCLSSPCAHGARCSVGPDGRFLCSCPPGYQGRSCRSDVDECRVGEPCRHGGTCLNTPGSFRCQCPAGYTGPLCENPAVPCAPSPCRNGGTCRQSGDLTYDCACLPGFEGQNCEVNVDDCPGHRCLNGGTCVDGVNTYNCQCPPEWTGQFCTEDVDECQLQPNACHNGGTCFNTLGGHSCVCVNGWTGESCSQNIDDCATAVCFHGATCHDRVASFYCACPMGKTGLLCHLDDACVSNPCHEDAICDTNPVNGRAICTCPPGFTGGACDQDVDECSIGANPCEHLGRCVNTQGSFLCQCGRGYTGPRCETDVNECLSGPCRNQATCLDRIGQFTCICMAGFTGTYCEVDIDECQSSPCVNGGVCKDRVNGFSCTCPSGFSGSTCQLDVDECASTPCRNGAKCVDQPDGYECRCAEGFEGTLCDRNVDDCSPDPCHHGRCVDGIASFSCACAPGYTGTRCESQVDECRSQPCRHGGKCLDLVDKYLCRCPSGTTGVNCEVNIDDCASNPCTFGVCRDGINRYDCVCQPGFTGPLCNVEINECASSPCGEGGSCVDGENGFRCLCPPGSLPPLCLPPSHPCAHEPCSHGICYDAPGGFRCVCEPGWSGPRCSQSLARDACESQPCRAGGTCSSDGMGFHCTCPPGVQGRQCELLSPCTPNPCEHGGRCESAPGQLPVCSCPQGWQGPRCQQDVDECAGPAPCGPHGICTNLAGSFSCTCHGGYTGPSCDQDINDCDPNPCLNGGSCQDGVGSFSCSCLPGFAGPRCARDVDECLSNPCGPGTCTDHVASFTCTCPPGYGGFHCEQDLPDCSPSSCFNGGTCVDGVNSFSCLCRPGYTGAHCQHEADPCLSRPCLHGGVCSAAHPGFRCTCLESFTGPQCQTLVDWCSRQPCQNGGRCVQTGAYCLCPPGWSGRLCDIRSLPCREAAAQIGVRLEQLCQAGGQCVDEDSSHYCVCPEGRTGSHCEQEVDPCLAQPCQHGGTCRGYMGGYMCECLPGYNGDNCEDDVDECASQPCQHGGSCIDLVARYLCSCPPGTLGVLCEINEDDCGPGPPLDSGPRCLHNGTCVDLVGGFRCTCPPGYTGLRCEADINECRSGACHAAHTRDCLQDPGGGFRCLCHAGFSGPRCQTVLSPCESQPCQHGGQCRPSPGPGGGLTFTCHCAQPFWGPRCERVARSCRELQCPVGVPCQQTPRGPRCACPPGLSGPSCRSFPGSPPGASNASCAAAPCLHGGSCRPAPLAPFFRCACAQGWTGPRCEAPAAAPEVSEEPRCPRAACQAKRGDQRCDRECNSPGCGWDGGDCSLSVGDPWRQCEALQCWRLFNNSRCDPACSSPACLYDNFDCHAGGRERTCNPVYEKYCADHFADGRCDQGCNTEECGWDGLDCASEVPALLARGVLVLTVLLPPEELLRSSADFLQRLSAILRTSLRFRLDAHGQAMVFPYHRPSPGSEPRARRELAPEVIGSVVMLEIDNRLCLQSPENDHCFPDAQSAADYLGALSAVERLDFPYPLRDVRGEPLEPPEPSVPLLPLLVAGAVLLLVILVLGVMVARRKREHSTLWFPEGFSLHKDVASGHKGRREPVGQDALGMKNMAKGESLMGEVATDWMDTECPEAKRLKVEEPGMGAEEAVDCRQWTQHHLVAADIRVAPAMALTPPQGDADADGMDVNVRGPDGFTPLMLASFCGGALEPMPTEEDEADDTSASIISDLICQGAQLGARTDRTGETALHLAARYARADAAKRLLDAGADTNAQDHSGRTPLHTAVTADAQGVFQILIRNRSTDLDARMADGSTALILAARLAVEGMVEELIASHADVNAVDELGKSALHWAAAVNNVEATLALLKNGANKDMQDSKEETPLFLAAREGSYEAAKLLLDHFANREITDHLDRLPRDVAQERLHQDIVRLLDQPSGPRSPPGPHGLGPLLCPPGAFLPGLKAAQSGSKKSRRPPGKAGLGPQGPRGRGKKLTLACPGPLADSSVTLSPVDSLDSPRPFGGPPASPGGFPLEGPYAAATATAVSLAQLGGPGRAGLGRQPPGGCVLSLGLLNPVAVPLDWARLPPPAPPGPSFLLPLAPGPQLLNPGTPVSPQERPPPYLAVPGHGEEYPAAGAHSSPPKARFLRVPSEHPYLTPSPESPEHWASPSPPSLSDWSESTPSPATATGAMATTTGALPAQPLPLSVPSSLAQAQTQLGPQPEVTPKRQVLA

[10] = small-molecule microarray binders of probe aEGFR, primary screen, biochemical, biotinylated probe, 635/667 nm fluorescence (AID 1097); details: higher = more signal;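 further: probe is a biotinylated anti-EGFR antibody binding compounds printed on slides; score combines fluorescence near 667 nm and signal to noise of each spot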
[11] = system: Plasmodium falciparum Sir2 (PF13_0152, Sir2A); experiment: pfSir2 binders on small-molecule microarrays, primary screen, biochemical, small-molecule microarray, 635 nm fluorescence (AID 1098); details: small-molecule microarray binding, fluorescence 635 nm; higher = more signal;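 further: score merges spot fluorescence intensity with its signal-to-noise ratio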
[12] = small-molecule microarray binders of probe aDKK1, primary screen, biochemical, biotinylated probe, 635/667 nm fluorescence (AID 1099); details: higher = more signal;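 further: score merges 667nm spot fluorescence with signal to noise across triplicate slides; reference of the scale not given here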
[13] = small-molecule microarray binders of probe aCHRDL2, primary screen, biochemical, biotinylated probe, 635/667 nm fluorescence (AID 1100); details: higher = more signal
[14] = splicing luciferase reporter signal modulators, primary screen, spliceosome inhibition project, cell-based, HEK293, splice +/- reporter (AID 1101); details: luminescence, 24 h, higher = more signal, called active from +8 up or from −8 down;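 further: HEK293 cells carrying a splicing-competent luciferase reporter gene; test concentration not given here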
[15] = target: Fibroblast growth factor 10 (Homo sapiens) (UniProt O15520); experiment: FGF10 binders on small-molecule microarrays, primary screen, biochemical, small-molecule microarray, 635 nm fluorescence (AID 1102); details: FGF10 binding, fluorescence 635 nm, higher = more signal
Chain of Fibroblast growth factor 10 (Homo sapiens) (O15520 whole entry, looked up): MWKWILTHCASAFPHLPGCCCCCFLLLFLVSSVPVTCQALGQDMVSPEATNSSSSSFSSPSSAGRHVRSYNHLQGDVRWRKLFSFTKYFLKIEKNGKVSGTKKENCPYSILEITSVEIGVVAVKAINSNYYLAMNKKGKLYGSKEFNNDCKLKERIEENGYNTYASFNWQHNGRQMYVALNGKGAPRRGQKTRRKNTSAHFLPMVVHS

[16] = system: glycogen synthase kinase-3 (GSK3A per assay name; protocol says GSK3B); experiment: GSK3 binders on small-molecule microarrays, primary screen, biochemical, small-molecule microarray, 635 nm fluorescence, GSK3A (AID 1103); details: small-molecule microarray binding, fluorescence 635 nm; higher = more signal; further: the record names both GSK3A and GSK3B
[17] = target: Epidermal growth factor receptor (Homo sapiens) (UniProt P00533); experiment: EGFR binders on small-molecule microarrays, primary screen, biochemical, small-molecule microarray, 635 nm fluorescence (AID 1104); details: EGFR binding, higher = more signal;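 further: score merges 667 nm emission intensity with spot signal to noise over triplicate slides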
Chain of Epidermal growth factor receptor (Homo sapiens) (P00533 whole entry, looked up): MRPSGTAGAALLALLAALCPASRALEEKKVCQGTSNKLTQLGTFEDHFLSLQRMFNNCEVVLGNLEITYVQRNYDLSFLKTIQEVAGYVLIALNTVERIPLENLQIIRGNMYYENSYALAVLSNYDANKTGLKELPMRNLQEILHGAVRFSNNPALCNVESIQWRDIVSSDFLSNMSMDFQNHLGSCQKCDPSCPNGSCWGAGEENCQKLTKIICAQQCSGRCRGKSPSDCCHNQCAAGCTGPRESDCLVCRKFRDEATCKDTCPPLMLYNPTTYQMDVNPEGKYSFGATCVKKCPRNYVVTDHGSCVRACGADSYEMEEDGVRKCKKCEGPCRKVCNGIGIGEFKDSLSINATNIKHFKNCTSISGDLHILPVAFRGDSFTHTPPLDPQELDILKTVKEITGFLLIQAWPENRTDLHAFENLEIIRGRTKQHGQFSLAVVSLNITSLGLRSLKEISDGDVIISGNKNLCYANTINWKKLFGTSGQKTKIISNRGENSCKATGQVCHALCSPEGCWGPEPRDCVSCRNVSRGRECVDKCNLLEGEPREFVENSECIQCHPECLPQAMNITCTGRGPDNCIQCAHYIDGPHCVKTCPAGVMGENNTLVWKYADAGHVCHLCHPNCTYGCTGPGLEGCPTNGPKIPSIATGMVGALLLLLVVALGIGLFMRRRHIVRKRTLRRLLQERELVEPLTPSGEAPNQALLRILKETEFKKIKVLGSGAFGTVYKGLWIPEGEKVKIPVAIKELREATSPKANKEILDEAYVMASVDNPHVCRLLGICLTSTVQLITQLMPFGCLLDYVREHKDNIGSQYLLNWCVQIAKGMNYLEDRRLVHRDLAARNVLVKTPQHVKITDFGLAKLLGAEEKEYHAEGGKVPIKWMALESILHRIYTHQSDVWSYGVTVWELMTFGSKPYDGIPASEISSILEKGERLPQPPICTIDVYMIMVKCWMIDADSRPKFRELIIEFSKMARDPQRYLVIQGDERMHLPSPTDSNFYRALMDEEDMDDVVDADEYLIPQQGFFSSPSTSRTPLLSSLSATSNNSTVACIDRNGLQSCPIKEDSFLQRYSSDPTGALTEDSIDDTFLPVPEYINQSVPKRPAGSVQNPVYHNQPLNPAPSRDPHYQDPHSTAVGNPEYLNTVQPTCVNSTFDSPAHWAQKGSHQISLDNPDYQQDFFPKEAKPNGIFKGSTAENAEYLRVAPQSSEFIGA

[18] = target: Follistatin-related protein 3 (Homo sapiens) (UniProt O95633); experiment: FSTL3 binders on small-molecule microarrays, primary screen, biochemical, small-molecule microarray, 635 nm fluorescence (AID 1105); details: FSTL3 binding, higher = more signal;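 further: score merges emission near 667 nm and signal to noise per printed spot across three slides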
Chain of Follistatin-related protein 3 (Homo sapiens) (O95633 whole entry, looked up): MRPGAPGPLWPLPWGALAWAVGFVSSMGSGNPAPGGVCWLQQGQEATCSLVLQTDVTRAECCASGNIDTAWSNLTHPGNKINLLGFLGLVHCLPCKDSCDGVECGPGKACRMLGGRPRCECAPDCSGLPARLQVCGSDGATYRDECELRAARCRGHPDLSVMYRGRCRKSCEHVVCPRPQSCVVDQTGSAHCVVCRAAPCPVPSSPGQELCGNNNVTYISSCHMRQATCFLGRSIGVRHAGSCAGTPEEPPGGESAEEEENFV

[19] = target: Dickkopf-related protein 1 (Homo sapiens) (UniProt O94907); experiment: DKK1 binders on small-molecule microarrays, primary screen, biochemical, small-molecule microarray, 635 nm fluorescence scan (AID 1106); details: DKK1 binding, higher = more signal;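 further: score merges emission near 667 nm with signal to noise over three replicate slides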
Chain of Dickkopf-related protein 1 (Homo sapiens) (O94907 whole entry, looked up): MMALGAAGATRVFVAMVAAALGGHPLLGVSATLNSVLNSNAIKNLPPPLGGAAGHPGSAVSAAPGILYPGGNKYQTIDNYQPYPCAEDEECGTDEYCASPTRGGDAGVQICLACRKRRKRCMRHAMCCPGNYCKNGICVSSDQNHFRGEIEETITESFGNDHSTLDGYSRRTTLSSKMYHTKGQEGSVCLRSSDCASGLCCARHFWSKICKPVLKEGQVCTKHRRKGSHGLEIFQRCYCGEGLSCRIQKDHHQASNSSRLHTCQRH

[20] = system: Inhibin beta A chain (activin A); experiment: INHBA (activin A) binders on microarrays, primary screen, biochemical, small-molecule microarray, 635 nm fluorescence scan (AID 1107); details: small-molecule microarray binding, higher = more signal;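 further: mouse activin A protein probed at 4.33 µg/mL on printed slides; score merges bound-protein fluorescence near 667 nm with spot signal-to-noise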

Structure (SMILES)	composite z-score [1]	z-score [2]	z-score [3]	z-score [4]	composite z-score [5]	z-score [6]	composite z-score [7]	composite z-score [8]	composite z-score [9]	composite z-score [10]	composite z-score [11]	composite z-score [12]	composite z-score [13]	z-score [14]	composite z-score [15]	composite z-score [16]	composite z-score [17]	composite z-score [18]	composite z-score [19]	composite z-score [20]
C=C(COC)/C(=C/C[C@@H](OC(C)=O)c1ccccc1OCCO)c1cnc2ccccc2c1	1.56	0.27 (inactive)	-0.614 (inactive)	-0.112 (inactive)	0.895	0.359 (inactive)	-0.154	1.64	1.09	-0.0828	1.24	-0.151	-0.112	0.617 (inactive)	1.39	0.344	0.26	1.44	0.336	1.78
Cc1ccc(S[C@]2(C(=O)NCCCN(C)C)CC(=O)N(Cc3ccccc3C(F)(F)F)[C@@H]2c2ccc(CO)cc2I)cc1	0.349	-1.34 (inactive)	-3.27 (inactive)	0.0267 (inactive)	3.18	-0.328 (inactive)	-0.323	-0.496	-0.174	-0.378	1.18	-0.473	-0.464	-0.425 (inactive)	-0.54	-0.605	-1.04	-0.402	-1.25	0.812
CN(C)CCCC[C@@H]1NC(=O)[C@H]2C[C@@H](C(=O)O)[C@@H](c3ccc(O)cc3)N2C1=O	1.54	-0.116 (inactive)	-1.99 (inactive)	0.193 (inactive)	4.23	2.11 (inactive)	1.55	2.16	1.02	1.33	2.03	2.45	1.64	-1.28 (inactive)	1.55	1.44	1.85	1.53	2.03	1.98
O=C1O[C@@H](c2ccccc2)[C@@H](c2ccccc2)N2[C@@H](c3ccc(OCCO)cc3)[C@]3(C(=O)Nc4ccc(C#CC5(O)CCCCCC5)cc43)[C@@H](C(=O)Nc3nc4ccccc4s3)[C@H]12	1.55	2.44 (inactive)	1.19 (inactive)	2.78 (inactive)	2.96	0.799 (inactive)	0.0769	1.18	1.07	0.191	0.943	0.552	0.662	-0.102 (inactive)	1.39	1.31	0.533	1.38	0.553	0.541
C[C@@H]1ON(c2ccccc2)[C@H](c2ccccc2)[C@H]1C(=O)O	0.461	-0.452 (inactive)	0.252 (inactive)	-0.408 (inactive)	-0.0551	-0.108 (inactive)	-0.196	0.175	0.102	0.203	-0.344	-0.158	-0.269	0.221 (inactive)	0.777	0.362	-0.436	-0.213	0.796	-0.367
CC(C)C(=C=CC[C@H](O)c1ccccc1OCCO)C[C@H](O)c1cc(Cl)cc(Cl)c1O	1.55	-0.088 (inactive)	-2.34 (inactive)	-0.16 (inactive)	2.71	-0.0708 (inactive)	-0.226	0.811	1.03	0.0284	1.25	-0.0965	-0.13	-0.605 (inactive)	1.11	0.579	-0.172	0.588	-0.0053	0.149
[N-]=[N+]=Nc1ccccc1C[C@@]1(C(=O)NCC(O)CO)N=C(c2ccc(OCCCO)cc2)O[C@@H]1c1ccccc1 (stereo not given in full)	0.376	-0.558 (inactive)	-1.09 (inactive)	-1.31 (inactive)	2.81	0.883 (inactive)	-0.0021	-0.264	-0.405	-0.151	0.973	0.262	0.9	-0.0949 (inactive)	-0.134	0.119	-1.16	-0.932	-1.17	0.0121
CN1C(=O)C2C=CC(C(O)c3ccc(-c4ccccc4)s3)N(NC(=O)OC(C)(C)C)C2C1=O (stereo not given)	0.938	-0.673 (inactive)	1.47 (inactive)	0.0406 (inactive)	2.92	-0.328 (inactive)	0.367	-0.0619	0.687	-0.033	0.871	0.625	1.04	2.11 (inactive)	0.171	0.484	0.609	1.02	0.207	0.86
C=C(CCCC)/C(=C/C[C@H](OC(=O)c1ccncc1)c1cccc(OCCO)c1)c1cnc2ccccc2c1	1.53	-0.664 (inactive)	-0.968 (inactive)	8.23 (active)	2.52	-0.268 (inactive)	-0.121	0.869	1.13	-0.065	1.15	-0.138	-0.303	0.223 (inactive)	0.853	0.783	0.463	1.28	0.483	1.6
C=CCN1C(=O)[C@@]2(O[C@@H](CCn3cc([C@H](O)c4ccccc4)nn3)[C@H]([Si](C)(C)c3ccc(OC)cc3)[C@H]2C)c2cc(N3C(=O)c4cccc5cccc3c45)ccc21	0.183	0.584 (inactive)	1.18 (inactive)	1.31 (inactive)	1.5	-0.76 (inactive)	-0.189	-0.684	-0.193	-0.199	0.0764	-0.236	0.401	-0.447 (inactive)	-0.859	-1.37	-1.04	-1.06	-1.12	-0.893

Source: PubChem BioAssay
